A selection: hits, their analogues and other compounds. The true share with any hit is near 28%.
CYP2C9 inhib: human CYP2C9 inhibition; 20% of 96,000 active; inhibition, % at 5 µM; CYP2C9 Supersomes, luciferin-H conversion, luminescence; AID 777;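 active means blocking of liver enzyme CYP2C9 beyond about 50% at 5 µM, limit read from the data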
CYP2C19 inh: human CYP2C19 inhibition. P33261. CYP2C19 Supersomes, luciferin-H EGE luminescence, 30 min. inhibition, % at 5 µM. 21% of 96,000 active. AID 778;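 active means CYP2C19 inhibition above a set limit at 5 µM in the primary screen, cut at about 50% in these data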;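 further: plate controls were negative control wells for no effect and 2.5 mM tranylcypromine positive control for full effect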
Target sequence (P33261 whole entry, looked up): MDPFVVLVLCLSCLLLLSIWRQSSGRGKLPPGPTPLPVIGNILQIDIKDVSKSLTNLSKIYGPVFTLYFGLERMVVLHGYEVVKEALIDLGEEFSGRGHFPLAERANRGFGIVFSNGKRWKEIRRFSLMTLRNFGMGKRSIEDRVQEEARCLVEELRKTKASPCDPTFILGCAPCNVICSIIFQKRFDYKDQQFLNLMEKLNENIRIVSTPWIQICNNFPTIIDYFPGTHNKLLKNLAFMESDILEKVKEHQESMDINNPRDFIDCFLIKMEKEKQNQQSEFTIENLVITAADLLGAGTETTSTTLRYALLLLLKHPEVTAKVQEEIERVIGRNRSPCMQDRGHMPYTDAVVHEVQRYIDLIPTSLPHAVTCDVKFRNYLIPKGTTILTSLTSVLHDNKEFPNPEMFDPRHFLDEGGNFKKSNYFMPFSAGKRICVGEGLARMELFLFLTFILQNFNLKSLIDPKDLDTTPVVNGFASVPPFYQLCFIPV
CYP2C9 act: activators of human CYP2C9 | P11712 | recombinant CYP2C9, luciferin-H conversion, luminescence; hits give high values; factor 1 = untreated enzyme, 0 = blocked | activation factor at 5 µM | 1.4% of 96,000 active;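 active means activation factor of 2 or more for CYP2C9 at a 5 µM dose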;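 further: 0 = sulfaphenazole-blocked wells and 1 = vehicle-only wells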
Plk1 PBD FP: inhibitors of human Plk1 polo box domain binding. P53350. Plk1 PBD phosphopeptide binding, fluorescence polarization. inhibition, %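 (tested at about 20 µM)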. 0.13% of 97,000 active. AID 693; in the data active means inhibition above about 34%, passing the limit was not always enough
PLK1 kinase inh: PLK1 (human) kinase inhibition; P53350; recombinant PLK1 kinase, TR-FRET peptide phosphorylation; inhibition, % at 10 µM; 0.53% of 97,000 active; AID 619;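 active means inhibition of 50% or more in the single-concentration screen; inactive means inhibition below 50%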;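 further: 0% = DMSO max control and 100% = H-89 dihydrochloride min control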
CYP2C19 activ: increases human CYP2C19 enzyme activity | P33261 | recombinant CYP2C19, luciferin-H EGE luminescence; hits give high values; 0 = fully inhibited enzyme, 1 = untreated enzyme | activation factor at 5 µM | 96,000 tested, under 10 active | AID 1025;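 active means activation factor of at least 2 at 5 µM in the primary screen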;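 further: 0 = wells with 2.5 mM tranylcypromine and 1 = vehicle-only wells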
* hit, by the source's call.

Screening Cc1cc(-c2c(C)[nH]n(-c3ccccc3)c2=O)n(-c2ccccc2)n1 returned CYP2C9 inhib 80.9*, CYP2C19 inh 0.8, CYP2C9 act 0.2, Plk1 PBD FP -17.3, PLK1 kinase inh -12.6 and CYP2C19 activ 1.
Screening CCOC(=O)N1CCN(CC(=O)c2c[nH]c3ccc(F)cc23)CC1 returned CYP2C9 inhib 51.0*, CYP2C19 inh 46.3, CYP2C9 act 0.5, Plk1 PBD FP -9.6, PLK1 kinase inh -5.1 and CYP2C19 activ 0.5.
`Cc1ccc2oc(C(=O)NCc3ccc4c(c3)OCO4)c(C)c2c1` gave CYP2C9 inhib 28.2, CYP2C19 inh 21.8, CYP2C9 act 0.7, Plk1 PBD FP -10.9, PLK1 kinase inh -3.7 and CYP2C19 activ 0.8.
C=CCn1c(SCc2csc(C)n2)nc2sc3c(c2c1=O)CCCC3 was read as CYP2C9 inhib 50.4*, CYP2C19 inh 20.8, CYP2C9 act 0.5, Plk1 PBD FP 9.0, PLK1 kinase inh -1.7 and CYP2C19 activ 0.8.
For COc1cc2c3c(c1OC)C1(C=CC(=O)C=C1)CC3N(C(=O)c1ccccc1)CC2 (stereo not given) the results were CYP2C9 inhib 86.4*, CYP2C19 inh 13.8, CYP2C9 act 0.1, Plk1 PBD FP -8.5, PLK1 kinase inh -17.0 and CYP2C19 activ 0.9.
For Cc1[nH]c2ccc(-c3nnc(SCC(=O)NCc4ccco4)n3Cc3ccccc3)cc2c1C the results were CYP2C9 inhib 65.5*, CYP2C19 inh 32.0, CYP2C9 act 0.3, Plk1 PBD FP 0.2, PLK1 kinase inh -5.1 and CYP2C19 activ 0.7.
For O=c1c2c3c(sc2n(CCN2CCOCC2)c(=O)n1Cc1ccco1)CCCCC3 the results were CYP2C9 inhib 77.1*, CYP2C19 inh 50.9*, CYP2C9 act 0.2 and CYP2C19 activ 0.5.
For CC1=C(C(=O)Nc2ccc(C)cc2C)C(c2ccc(C)o2)NC(=O)N1 (stereo not given) the results were CYP2C9 inhib -13.4, CYP2C19 inh -18.3, CYP2C9 act 1.1, Plk1 PBD FP -25.6, PLK1 kinase inh -6.5 and CYP2C19 activ 1.2.
Screening COc1cc(C)nc(NCc2ccccc2)n1 returned CYP2C9 inhib 44.1, CYP2C19 inh 61.3*, CYP2C9 act 0.6, Plk1 PBD FP 6.5, PLK1 kinase inh 3.7 and CYP2C19 activ 0.4.
For CCN1CCN(S(=O)(=O)c2ccc3c(c2)OCCO3)CC1 the results were CYP2C9 inhib -5.8, CYP2C19 inh 16.7, CYP2C9 act 1.1, Plk1 PBD FP -8.1, PLK1 kinase inh -3.1 and CYP2C19 activ 0.8.
For COc1ccccc1C1C(C(C)=O)=C(C)N=c2s/c(=C\c3cc(OC)c(OC)c(OC)c3)c(=O)n21 (stereo not given) the results were Plk1 PBD FP -18.0 and PLK1 kinase inh -0.6.
`Cc1ccc(C)c(N(CC(=O)NC2CCCC2)C(=O)c2cc3cc4cc(C)ccc4nc3s2)c1` gave CYP2C9 inhib 0.7, CYP2C19 inh -12.2, CYP2C9 act 1, Plk1 PBD FP 1.8, PLK1 kinase inh -8.9 and CYP2C19 activ 1.1.
`Cc1ccc(C(=O)N/C(=C\c2cccs2)C(=O)NCc2ccncc2)cc1` gave CYP2C9 inhib -0.1, CYP2C19 inh 9.0, CYP2C9 act 1, Plk1 PBD FP -5.0, PLK1 kinase inh -10.5 and CYP2C19 activ 0.9.
Screening O=C(Nc1ccccc1)ON=C1c2ccccc2-c2ccccc21 returned CYP2C9 inhib 72.0*, CYP2C19 inh 23.3, CYP2C9 act 0.3, Plk1 PBD FP 20.6, PLK1 kinase inh 2.9 and CYP2C19 activ 0.8.
Screening Cc1cccc(N(CC(=O)NC2CCCC2)C(=O)c2cc3cc4cccc(C)c4nc3s2)c1C returned CYP2C9 inhib 89.5*, CYP2C19 inh 34.5, CYP2C9 act 0.1, Plk1 PBD FP 13.7, PLK1 kinase inh -8.5 and CYP2C19 activ 0.7.
Screening O=C(OCc1cc(=O)n2cc(Br)ccc2n1)C1COc2ccccc2O1 (stereo not given) returned CYP2C9 inhib 9.5, CYP2C19 inh -4.5, CYP2C9 act 0.9, Plk1 PBD FP -21.3, PLK1 kinase inh -3.7 and CYP2C19 activ 1.
For N/C(=N\c1nc2ccccc2o1)NC(=O)c1ccccc1F the results were CYP2C9 inhib 3.1, CYP2C19 inh -3.2, CYP2C9 act 1, Plk1 PBD FP 4.0, PLK1 kinase inh -14.0 and CYP2C19 activ 1.
`Cn1c(=O)c2c(SCc3c(F)cccc3Cl)nc(CC(C)(C)C)nc2n(C)c1=O` gave CYP2C9 inhib 31.6, CYP2C19 inh 3.3, CYP2C9 act 0.7, Plk1 PBD FP -6.5, PLK1 kinase inh -18.3 and CYP2C19 activ 1.
Cc1cccc(NC(=O)Cc2cccs2)n1 was read as CYP2C9 inhib -4.3, CYP2C19 inh 12.0, CYP2C9 act 1, Plk1 PBD FP -11.7, PLK1 kinase inh -4.8 and CYP2C19 activ 0.9.
For CCOC(=O)N1CCN(C(=O)CSCC(=O)Nc2nc(-c3ccc(C)cc3)cs2)CC1 the results were CYP2C9 inhib 29.8, CYP2C19 inh -20.4, CYP2C9 act 0.7, Plk1 PBD FP -12.1, PLK1 kinase inh -9.8 and CYP2C19 activ 1.2.
COc1cc(/C=N/NC(=O)CNC(=O)c2ccccc2)ccc1OC(=O)c1cccs1 was read as CYP2C9 inhib 38.5, CYP2C19 inh 27.3, CYP2C9 act 0.6, Plk1 PBD FP -9.3, PLK1 kinase inh 6.2 and CYP2C19 activ 0.7.
CCOC(=O)CCn1c(CC(=O)OCC)nc2ccccc21 was read as CYP2C9 inhib 5.0, CYP2C19 inh 12.1, CYP2C9 act 0.9, Plk1 PBD FP 0.6, PLK1 kinase inh -5.3 and CYP2C19 activ 0.9.
For Fc1ccc(CN2CCSCC2)cc1Br the results were CYP2C9 inhib 15.9, CYP2C19 inh 84.3*, CYP2C9 act 0.8 and CYP2C19 activ 0.2.
O=C(NC(=S)NCCN1CCOCC1)c1ccc(Cl)cc1Cl was read as CYP2C9 inhib -8.0, CYP2C19 inh 46.7, CYP2C9 act 1.1, Plk1 PBD FP -4.3, PLK1 kinase inh -15.3 and CYP2C19 activ 0.5.
Screening CCC(=O)NC(=S)Nc1cccc(Cl)c1N1CCCCC1 returned CYP2C9 inhib 8.2, CYP2C19 inh 1.5, CYP2C9 act 0.9, Plk1 PBD FP 12.5, PLK1 kinase inh -11.6 and CYP2C19 activ 1.
Screening CCN(CC)c1ccc(NC(=O)Nc2ccccc2C(F)(F)F)cc1 returned CYP2C9 inhib 1.8, CYP2C19 inh 16.6, CYP2C9 act 1, Plk1 PBD FP -25.3, PLK1 kinase inh -10.0 and CYP2C19 activ 0.8.
`CCOC(=O)c1cccc(NS(=O)(=O)c2cnc[nH]2)c1` gave CYP2C9 inhib 73.7*, CYP2C19 inh 25.5, CYP2C9 act 0.3 and CYP2C19 activ 0.7.
For CCSc1nnc(NC(=O)CSc2nccn2-c2cc(C)cc(C)c2)s1 the results were CYP2C9 inhib 50.0*, CYP2C19 inh 18.4, CYP2C9 act 0.5, Plk1 PBD FP -19.2, PLK1 kinase inh -13.6 and CYP2C19 activ 0.8.

Compound activity: PubChem BioAssay, several laboratories
